About 2,000 (36%) of roughly 5,500 compounds were called active. Another 18% or so got no clear call; they are omitted. Cut-off read from the data, not from the text of the source: active = normalized growth mostly below about 0.91 (no sharp cut-off); inconclusive = no clear call, values can overlap the other calls; inactive = mostly above about 0.92. The list shows a part of the results.
Experiment: chemical genetic growth profiling, strain panel (AID 1159580);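 note: tested at 20 µM; growth read once vehicle control cultures reached saturation at 30 °C; 1 = growth at the plate median or of vehicle wells; lower values mean less growth of the strain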
Conditions: growth OD

Measured: normalized growth

CCC(=O)c1c(O)cc(O)cc1O
inactive: S. cerevisiae deletion strains, locus YKL009W, strain mrt4, active compounds read low 1.03 | S. cerevisiae deletion strains, locus YKL068W, active compounds read low 0.989 | S. cerevisiae deletion strains, locus YKL085W, strain MDH1 (second series), active compounds read low 0.986 | S. cerevisiae deletion strains, locus YKL085W, strain MDH1, active compounds read low 0.986 | S. cerevisiae deletion strains, locus YKL160W, strain elf1, active compounds read low 0.972 | S. cerevisiae deletion strains, locus YKL190W, strain CNB1, active compounds read low 1 | S. cerevisiae deletion strains, locus YKR001C, strain vps1, active compounds read low 0.959 | S. cerevisiae deletion strains, locus YKR026C, strain gcn3, active compounds read low 0.992 | S. cerevisiae deletion strains, locus YKR091W, strain srl3, active compounds read low 0.988 | S. cerevisiae deletion strains, locus YLL001W, strain dnm1, active compounds read low 0.99 | S. cerevisiae deletion strains, locus YLL026W, active compounds read low 0.999 | S. cerevisiae deletion strains, locus YLL041C, strain sdh2, active compounds read low 0.985 | S. cerevisiae deletion strains, locus YLR027C, strain aat2, active compounds read low 0.987 | S. cerevisiae deletion strains, locus YLR039C, strain RIC1, active compounds read low 0.938 | S. cerevisiae deletion strains, locus YLR058C, strain SHM2, active compounds read low 1 | S. cerevisiae deletion strains, locus YLR102C, strain apc9, active compounds read low 0.979 | S. cerevisiae deletion strains, locus YLR113W, strain HOG1, active compounds read low 0.974 | S. cerevisiae deletion strains, locus YLR221C, strain rsa3, active compounds read low 1.01 | S. cerevisiae deletion strains, locus YLR258W, strain gsy2, active compounds read low 0.996 | S. cerevisiae deletion strains, locus YLR262C, strain YPT6 (second series), active compounds read low 1.01 | S. cerevisiae deletion strains, locus YLR262C, strain YPT6, active compounds read low 0.991 | S. cerevisiae deletion strains, locus YLR268W, strain sec22, active compounds read low 0.968 | S. cerevisiae deletion strains, locus YLR320W, strain mms22, active compounds read low 1.01 | S. cerevisiae deletion strains, locus YLR330W, strain CHS5, active compounds read low 1 | S. cerevisiae deletion strains, locus YLR342W, strain FKS1 (second series), active compounds read low 1 | S. cerevisiae deletion strains, locus YLR342W, strain FKS1, active compounds read low 0.978 | S. cerevisiae deletion strains, locus YLR357W, strain rsc2, active compounds read low 0.968 | S. cerevisiae deletion strains, locus YLR370C, strain arc18, active compounds read low 0.981 | S. cerevisiae deletion strains, locus YLR371W, strain rom2, active compounds read low 0.982 | S. cerevisiae deletion strains, locus YLR384C, strain iki3, active compounds read low 0.98 | S. cerevisiae deletion strains, locus YLR418C, strain cdc73, active compounds read low 0.94 | S. cerevisiae deletion strains, locus YML016C, strain PPZ1, active compounds read low 0.999 | S. cerevisiae deletion strains, locus YML032C, strain rad52, active compounds read low 0.981 | S. cerevisiae deletion strains, locus YML120C, strain ndi1, active compounds read low 0.991 | S. cerevisiae deletion strains, locus YML124C, strain tub3, active compounds read low 0.978 | S. cerevisiae deletion strains, locus YMR058W, strain fet3, active compounds read low 0.978 | S. cerevisiae deletion strains, locus YMR078C, strain ctf18, active compounds read low 0.976 | S. cerevisiae deletion strains, locus YMR125W, strain sto1, active compounds read low 0.985 | S. cerevisiae deletion strains, locus YMR129W, active compounds read low 0.988 | S. cerevisiae deletion strains, locus YMR205C, strain PFK2, active compounds read low 0.998 | S. cerevisiae deletion strains, locus YMR223W, strain ubp8, active compounds read low 0.978 | S. cerevisiae deletion strains, locus YMR231W, strain pep5, active compounds read low 0.991 | S. cerevisiae deletion strains, locus YMR263W, strain SAP30, active compounds read low 1.01 | S. cerevisiae deletion strains, locus YMR307W, strain GAS1, active compounds read low 1.01 | S. cerevisiae deletion strains, locus YNL067W, strain RPL9B, active compounds read low 1.01 | S. cerevisiae deletion strains, locus YNL071W, strain lat1, active compounds read low 0.995 | S. cerevisiae deletion strains, locus YNL128W, strain TEP1, active compounds read low 1.01 | S. cerevisiae deletion strains, locus YNL153C, strain GIM3, active compounds read low 1.02 | S. cerevisiae deletion strains, locus YNL183C, strain NPR1, active compounds read low 0.953 | S. cerevisiae deletion strains, locus YNL209W, strain ssb2, active compounds read low 0.992 | S. cerevisiae deletion strains, locus YNL233W, strain BNI4, active compounds read low 0.988 | S. cerevisiae deletion strains, locus YNL248C, strain rpa49, active compounds read low 1 | S. cerevisiae deletion strains, locus YNL250W, strain rad50, active compounds read low 0.981 | S. cerevisiae deletion strains, locus YNL271C, strain bni1, active compounds read low 0.979 | S. cerevisiae deletion strains, locus YNL298W, strain CLA4, active compounds read low 0.973 | S. cerevisiae deletion strains, locus YNL307C, strain MCK1, active compounds read low 0.991 | S. cerevisiae deletion strains, locus YNL322C, strain KRE1 (second series), active compounds read low 0.97 | S. cerevisiae deletion strains, locus YNL322C, strain KRE1, active compounds read low 1.01 | S. cerevisiae deletion strains, locus YNR049C, strain mso1, active compounds read low 0.987 | S. cerevisiae deletion strains, locus YNR052C, strain pop2, active compounds read low 0.983 | S. cerevisiae deletion strains, locus YOL006C, strain TOP1, active compounds read low 1.12 | S. cerevisiae deletion strains, locus YOL012C, strain htz1 0.785 | S. cerevisiae deletion strains, locus YOL147C, strain pex11, active compounds read low 0.97 | S. cerevisiae deletion strains, locus YOR001W, strain rrp6, active compounds read low 1.02 | S. cerevisiae deletion strains, locus YOR061W, strain CKA2, active compounds read low 1.01 | S. cerevisiae deletion strains, locus YOR069W, strain VPS5, active compounds read low 1 | S. cerevisiae deletion strains, locus YOR070C, strain gyp1, active compounds read low 0.985 | S. cerevisiae deletion strains, locus YOR080W, strain dia2, active compounds read low 0.981 | S. cerevisiae deletion strains, locus YOR083W, strain WHI5, active compounds read low 0.983 | S. cerevisiae deletion strains, locus YOR106W, strain vam3, active compounds read low 0.987 | S. cerevisiae deletion strains, locus YOR136W, strain idh2, active compounds read low 0.984 | S. cerevisiae deletion strains, locus YOR144C, strain elg1, active compounds read low 0.986 | S. cerevisiae deletion strains, locus YOR184W, strain ser1, active compounds read low 0.992 | S. cerevisiae deletion strains, locus YOR231W, strain MKK1, active compounds read low 1.01 | S. cerevisiae deletion strains, locus YOR265W, strain rbl2, active compounds read low 0.982 | S. cerevisiae deletion strains, locus YOR270C, strain vph1, active compounds read low 1.04 | S. cerevisiae deletion strains, locus YOR290C, strain snf2, active compounds read low 0.973 | S. cerevisiae deletion strains, locus YOR316C, strain cot1, active compounds read low 0.984 | S. cerevisiae deletion strains, locus YPL051W, strain arl3, active compounds read low 0.973 | S. cerevisiae deletion strains, locus YPL055C, strain LGE1, active compounds read low 1.02 | S. cerevisiae deletion strains, locus YPL078C, strain atp4, active compounds read low 0.996 | S. cerevisiae deletion strains, locus YPL106C, strain sse1, active compounds read low 0.938 | S. cerevisiae deletion strains, locus YPL240C, strain hsp82, active compounds read low 0.991 | S. cerevisiae deletion strains, locus YPL241C, strain CIN2, active compounds read low 0.996 | S. cerevisiae deletion strains, locus YPL256C, strain CLN2, active compounds read low 0.997 | S. cerevisiae deletion strains, locus YPR119W, strain clb2, active compounds read low 0.971 | S. cerevisiae deletion strains, locus YPR141C, strain kar3, active compounds read low 0.974 | S. cerevisiae deletion strains, locus YPR163C, strain tif3, active compounds read low 0.991 | S. cerevisiae deletion strains, locus YPR167C, strain met16, active compounds read low 0.98 | S. cerevisiae deletion strains, strain wtn01, active compounds read low 0.978 | S. cerevisiae strains, strain wild type, active compounds read low 1.01

Reference: PubChem BioAssay AID1159580 (chemical genetic matrix, 2015)
